PubChem BioAssay (Tox21)
Inconclusive results are not listed. Where a call stands in place of a potency, no number is given. A number with no mark means an inactive call. Calls of active or inactive are those of the source. Unless noted, the call rests on the fitted dose curve; in most records, active means well fitted curve in the direction sought with a large enough effect in the repeat runs; inconclusive means weak or mixed curves; inactive means no such curve, though single readings can be large; an effect the other way counts as inactive or inconclusive.

How the values were obtained:
[1] = qHTS assay to identify small molecule agonists of the vitamin D receptor (VDR) signaling pathway - cell viability counter screen (AID 743224); further: series mostly up to about 63 µM; nearly all actives have a fitted effect of over 50% in size
Procedure, shortened: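 VDR-bla cells, 4 h after plating, exposed to compounds for 16 h at 37C; viability then read in the same wells as CellTiter-Glo luminescence after 30 min at room temperature, following the bla FRET read.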

[2] = qHTS assay to identify small molecule antagonists of the vitamin D receptor (VDR) signaling pathway - cell viability counter screen (AID 743225); further: nearly all actives have a fitted effect of over 50% in size
Procedure, shortened: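 Luminescent cell viability (CellTiter-Glo) in VDR-bla HEK 293T cells after 16 h compound exposure at 37C in the presence of 3 nM final 1-alpha,25-dihydroxy vitamin D3.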

[3] = qHTS assay to identify small molecule agonists of the NFkB signaling pathway (AID 1159509; active means well fitted curve in the direction sought with a large enough effect in the signal ratio in the repeat runs, not every such curve was filed as active; the % refers to the signal ratio; further: series mostly up to about 61 µM)
Procedure, shortened: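 ME-180 NFkB-bla, 2,000 cells/well, overnight plating; cpd pinned in DMSO, 5 h 37 C; B/G FRET substrate 1.5 h RT; ex 405, em 460/530 nm.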

[4] = qHTS assay to identify small molecule agonists of the NFkB signaling pathway - cell viability counter screen (AID 1159515; calls by dose curve; further: series mostly up to about 61 µM; nearly all actives have a fitted effect of over 55% in size)
Procedure, shortened: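 NFkB-bla ME-180 cells, 2,000/well, plated overnight at 37 C; compound added for 5 hr at 37 C. Viability read in the same wells as the bla reporter, by CellTiter-Glo luminescence after 30 min at room temperature.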

[5] = qHTS assay to identify small molecule agonists of the endoplasmic reticulum stress response signaling pathway (AID 1159516; active means well fitted activation curve with a large enough effect in the signal ratio in the repeat runs, not every such curve was filed as active; the % refers to the signal ratio)
Procedure, shortened: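 CellSensor ESRE-bla HeLa cells, 1,500 per well, plated overnight, then exposed to compounds for 5 hr at 37 C. Beta-lactamase reporter read with LiveBLAzer B/G FRET substrate after 2 hr at room temperature, 405 nm excitation, 460 and 530 nm emission.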

[6] = qHTS assay to identify small molecule agonists of the endoplasmic reticulum stress response signaling pathway - cell viability counter screen (AID 1159517; calls by dose curve;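 further: HeLa cells carrying an ER stress response element beta-lactamase reporter; series mostly up to about 61 µM; nearly all actives have a fitted effect of over 50% in size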)
Procedure, shortened: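 CellTiter-Glo was added to wells already read for beta-lactamase FRET, and luminescence was recorded 30 min later. Cells: ESRE-bla HeLa, 1,500 per well, compound exposure 5 hr at 37 C.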

[7] = qHTS assay to identify small molecule antagonists of the retinoid-related orphan receptor gamma (ROR-gamma) signaling pathway - cell viability counter screen (AID 1159520); further: nearly all actives have a fitted effect of over 50% in size
Procedure, shortened: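 Tet-on ROR gamma CHO cells (1,000/well) were plated 4 hr, given compounds in DMSO for 2 hr at 37 C, then induced with 1 uM final doxycycline for 16 hr. Viability was read as ATP by CellTiter-Glo luminescence after 30 min.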

[8] = molecular target: Nuclear receptor ROR-gamma (Homo sapiens) (UniProt P51449); assay: qHTS assay to identify small molecule antagonists of the retinoid-related orphan receptor gamma (ROR-gamma) signaling pathway (AID 1159521; further: nearly all actives have a fitted effect of over 50% in size; further: potency means the concentration at half of the fitted maximal effect)
Procedure, shortened: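 CHO cells expressing RORγ under a TET-on promoter, luciferase under RORE control. Dox 1 uM final, 16 h; compounds added 2 h prior. Luminescence decrease measured.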

[9] = qHTS assay to identify small molecule agonists of the AP-1 signaling pathway (AID 1159526; calls by dose curve; further: potency means the concentration at half of the fitted maximal effect)
[10] = qHTS assay to identify small molecule agonists of the RXR signaling pathway - cell viability counter screen (AID 1159529)
Procedure, shortened: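 Same-well viability check after the LiveBLAzer FRET read: CellTiter-Glo added, luminescence measured after 30 min at room temperature. Reporter HEK 293T cells had been treated with compounds for 16 hr following a 5 hr preincubation.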

[11] = qHTS assay to identify small molecule antagonists of the retinoid acid receptor (RAR) signaling pathway - cell viability counter screen (AID 1159551); further: nearly all actives have a fitted effect of over 35% in size
Procedure, shortened: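 C3RL4 RARE-luciferase cells, 1,000/well, incubated overnight, then dosed with compound plus 1 uM retinol (final). After 6 hr at 37 C, viability read by CellTiter-Glo ATP luminescence following 30 min at room temperature.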

[12] = qHTS assay to identify small molecule antagonists of the retinoic acid receptor (RAR) signaling pathway (AID 1159552; further: nearly all actives have a fitted effect of over 50% in size)
Procedure, shortened: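 Readout: luciferase luminescence, 30 min post-reagent at RT. Setup: C3RL4 RARE reporter cells, compounds plus retinol 1 uM final, 6 hr incubation at 37 C and 5% CO2.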

[13] = qHTS assay to identify small molecule agonists of the retinoic acid receptor (RAR) signaling pathway (AID 1159553); further: potency means the concentration at half of the fitted maximal effect
Procedure, shortened: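 C3RL4 RARE-luciferase cells were seeded at 1,000/well and grown overnight at 37 C, then exposed to compounds for 6 hr at 37 C, 5% CO2. Luciferase reagent was added and luminescence was read after 30 min at room temperature.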

[14] = qHTS assay to identify small molecule agonists of the AP-1 signaling pathway - cell viability counter screen (AID 1159525; calls by dose curve; further: nearly all actives have a fitted effect of over 55% in size)
Procedure, shortened: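 ME-180 AP-1-bla, 2500 cells/well, Opti-MEM + 0.5% dialyzed FBS; overnight 37 °C; cpd 15-pt titration, 5 h 37 °C; CellTiter-Glo 30 min RT; luminescence read; normalised to TOAB and DMSO controls.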

[15] = molecular target: Retinoic acid receptor RXR-alpha (Homo sapiens) (UniProt P19793); assay: qHTS assay to identify small molecule agonists of the RXR signaling pathway (AID 1159527; calls by dose curve; further: nearly all actives have a fitted effect of over 35% in size)
Retinoic acid receptor RXR-alpha (Homo sapiens), sequence (P19793 whole entry, looked up): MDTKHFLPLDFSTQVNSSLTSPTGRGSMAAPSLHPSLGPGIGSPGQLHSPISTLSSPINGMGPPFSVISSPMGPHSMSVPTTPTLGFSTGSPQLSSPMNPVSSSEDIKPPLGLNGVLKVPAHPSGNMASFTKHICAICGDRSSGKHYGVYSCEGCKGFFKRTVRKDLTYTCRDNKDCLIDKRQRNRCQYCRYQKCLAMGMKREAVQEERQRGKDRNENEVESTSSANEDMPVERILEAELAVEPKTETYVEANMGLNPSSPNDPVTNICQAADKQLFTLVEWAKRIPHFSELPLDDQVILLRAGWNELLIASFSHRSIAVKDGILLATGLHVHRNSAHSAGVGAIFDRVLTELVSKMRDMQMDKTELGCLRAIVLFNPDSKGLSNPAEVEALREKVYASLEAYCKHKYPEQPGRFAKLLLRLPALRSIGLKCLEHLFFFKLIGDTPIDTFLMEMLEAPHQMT
Procedure, shortened: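 Beta-lactamase reporter assay, agonist format. Engineered HEK 293T line, charcoal-stripped FBS at 2%, overnight (16 hr) exposure, fluorescence at 460 and 530 nm after 405 nm excitation.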

Row | Compound | outcome [1] | outcome [2] | outcome [3] | outcome [4] | outcome [5] | outcome [6] | Potency [7] | Potency [8] | Potency [9] | Potency [10] | outcome [11] | outcome [12] | Potency [13] | outcome [14] | outcome [15]
1 | C[Si](C)(C)O[Si](C)(C)O[Si](C)(C)C | inactive | inactive | inactive | inactive | inactive | inactive | inactive | inactive | inactive | inactive | inactive | – | – | – | –
2 | COc1ccc(C(=O)Nc2ccccc2)cc1[N+](=O)[O-] | inactive | inactive | inactive | inactive | inactive | inactive | inactive | inactive | inactive | – | inactive | inactive | 30.9 µM (active) | – | –
3 | Oc1ccc(CCNCCCCCCNCCc2ccccc2)cc1O | – | inactive | inactive | inactive | inactive | inactive | inactive | inactive | inactive | – | inactive | inactive | inactive | – | –
4 | O=C(O)c1c2ccccc2cc2ccccc12 | inactive | inactive | inactive | inactive | inactive | inactive | inactive | – | 24.5 µM (active) | – | inactive | – | – | inactive | –
5 | Nc1ccc(-c2ccc(F)cc2)cc1 | inactive | inactive | inactive | inactive | inactive | inactive | inactive | – | inactive | inactive | inactive | inactive | – | inactive | –
6 | CCc1cnc(C(=O)O)c(C(=O)O)c1 | inactive | inactive | inactive | inactive | inactive | inactive | inactive | – | inactive | inactive | inactive | – | – | inactive | –
7 | O=c1c2ccccc2oc2ccccc12 | inactive | inactive | inactive | inactive | inactive | inactive | inactive | – | inactive | inactive | inactive | inactive | 27.3 µM (active) | – | –
8 | O=C(O)c1ccccc1[N+](=O)[O-] | inactive | inactive | inactive | inactive | inactive | inactive | inactive | – | inactive | inactive | inactive | inactive | inactive | inactive | –
9 | CCOC(OCC)OCC | inactive | inactive | inactive | inactive | inactive | inactive | inactive | inactive | inactive | – | inactive | inactive | inactive | – | –
10 | O=c1[nH][nH]c2ccccc12 | inactive | inactive | inactive | inactive | inactive | inactive | inactive | 15.6 µM (active) | 49.9 µM (active) | inactive | inactive | – | – | – | –
11 | CCc1ccc2c(c1)C(=O)c1ccccc1C2=O | inactive | inactive | inactive | inactive | inactive | inactive | inactive | inactive | inactive | inactive | inactive | inactive | – | – | –
12 | CO[C@@H]1[C@@H](O[C@@H]2O[C@H](C)[C@@H](O[C@H]3C[C@@](C)(O)[C@@H](O)[C@H](C)O3)[C@H](N(C)C)[C@H]2O)[C@@H](CC=O)C[C@@H](C)[C@@H](O[C@@H]2CC[C@H](N(C)C)[C@@H](C)O2)/C=C/C=C/C[C@@H](C)OC(=O)C[C@H]1OC(C)=O | inactive | inactive | inactive | inactive | inactive | inactive | inactive | – | inactive | – | inactive | inactive | inactive | inactive | –
13 | Cc1ccc(S(=O)(=O)NC(=O)NC2CCCC2)cc1 | inactive | inactive | inactive | inactive | inactive | inactive | inactive | inactive | – | inactive | inactive | inactive | inactive | – | inactive
14 | CC[C@H](NC(C)C)[C@H](O)c1ccc(O)c2[nH]c(=O)ccc12 | inactive | inactive | inactive | inactive | inactive | inactive | inactive | inactive | inactive | – | inactive | inactive | – | – | –
15 | Cc1c(Cl)cccc1[N+](=O)[O-] | inactive | inactive | inactive | inactive | inactive | inactive | inactive | – | inactive | inactive | inactive | inactive | inactive | inactive | –
16 | Cc1c(-c2cccnc2)c2ccccc2n1CCCCC(=O)O | inactive | inactive | inactive | inactive | inactive | inactive | inactive | – | inactive | inactive | inactive | inactive | – | – | –
17 | O=C(OCCOCCOCCOC(=O)c1ccccc1)c1ccccc1 | inactive | inactive | inactive | inactive | inactive | inactive | inactive | inactive | inactive | inactive | inactive | inactive | – | – | –
18 | CC(C)Oc1ccccc1O | inactive | inactive | inactive | inactive | inactive | inactive | inactive | inactive | inactive | inactive | inactive | – | – | – | –
19 | CCC(C)C1N=C(C)C(C)S1 (centres undefined) | inactive | inactive | inactive | inactive | inactive | inactive | inactive | – | inactive | inactive | inactive | inactive | inactive | inactive | –
20 | CCC(C)CCCC(C)(C)O (centres undefined) | inactive | inactive | inactive | inactive | inactive | inactive | inactive | – | inactive | inactive | inactive | inactive | inactive | inactive | –
21 | [O-][n+]1ccc(Cl)cc1 | inactive | inactive | inactive | inactive | inactive | inactive | inactive | – | inactive | inactive | inactive | inactive | inactive | inactive | –
